# Measurements taken from PMC4336329 (PLoS ONE, 2015).
# Among all 310,000 compounds or so, about 14,000 (4.5%) showed an effect of 50% or more. The effect is printed as a negative number. Shown is part of a subset that was picked to be rich in strong results.
# Molecular target: human ether-à-go-go-related gene (hERG) potassium channel (human, UniProt Q12809)
# Assay: primary screen, population patch clamp on CHO cells stably expressing hERG; higher = less effect of the substance
# 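Note: peak tail current of the secondary pulse compared with the same well before compound.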
# Chain of human ether-à-go-go-related gene (hERG) potassium channel (Q12809 whole entry, looked up): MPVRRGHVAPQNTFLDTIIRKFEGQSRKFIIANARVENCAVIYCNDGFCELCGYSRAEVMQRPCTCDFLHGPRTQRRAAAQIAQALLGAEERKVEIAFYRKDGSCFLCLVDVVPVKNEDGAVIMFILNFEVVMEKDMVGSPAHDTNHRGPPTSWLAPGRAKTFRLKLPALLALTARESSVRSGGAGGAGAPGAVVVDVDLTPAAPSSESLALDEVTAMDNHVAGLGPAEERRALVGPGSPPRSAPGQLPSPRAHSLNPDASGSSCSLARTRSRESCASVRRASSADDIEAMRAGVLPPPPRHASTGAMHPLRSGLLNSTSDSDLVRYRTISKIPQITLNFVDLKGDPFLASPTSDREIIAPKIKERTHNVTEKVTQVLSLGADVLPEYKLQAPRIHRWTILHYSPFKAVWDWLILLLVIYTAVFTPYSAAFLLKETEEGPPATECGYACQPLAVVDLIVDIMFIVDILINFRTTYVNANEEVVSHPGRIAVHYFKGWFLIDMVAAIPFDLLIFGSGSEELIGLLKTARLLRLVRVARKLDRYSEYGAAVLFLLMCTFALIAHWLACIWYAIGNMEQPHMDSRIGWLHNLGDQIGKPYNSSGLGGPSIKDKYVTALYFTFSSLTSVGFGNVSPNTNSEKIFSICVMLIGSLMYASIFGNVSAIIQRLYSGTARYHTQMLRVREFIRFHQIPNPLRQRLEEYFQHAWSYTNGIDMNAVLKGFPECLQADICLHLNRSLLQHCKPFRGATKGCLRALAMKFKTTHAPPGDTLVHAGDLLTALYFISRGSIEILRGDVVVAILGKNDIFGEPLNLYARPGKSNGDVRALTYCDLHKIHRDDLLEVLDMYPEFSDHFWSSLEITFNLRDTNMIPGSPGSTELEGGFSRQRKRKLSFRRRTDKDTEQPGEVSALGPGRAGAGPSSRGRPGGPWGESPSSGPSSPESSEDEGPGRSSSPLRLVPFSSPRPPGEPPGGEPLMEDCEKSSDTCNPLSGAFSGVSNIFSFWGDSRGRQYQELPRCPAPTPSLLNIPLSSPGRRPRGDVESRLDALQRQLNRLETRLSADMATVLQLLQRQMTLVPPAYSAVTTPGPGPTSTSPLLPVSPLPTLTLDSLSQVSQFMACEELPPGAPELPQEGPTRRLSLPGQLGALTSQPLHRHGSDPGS
row,Compound,"hERG current change (%, negative = inhibition) at 10uM [%]"
1,Br.CCn1c(=N)n(CC(=O)C(C)(C)C)c2ccccc21,-21.1
2,CN(C)CCN(Cc1ccccc1)c1ccnc(N(C)C)c1C#N,-26.7
3,Cc1ccc(C(C)NC(=O)c2cccnc2)cc1 (centres unmarked),11.2
4,O=C(COc1ccccc1Cl)N1CCCC1,5.64
5,Cc1ccc(-c2c(C)n([O-])c3c([n+]2=O)CCCCC3)o1,-1.3
6,CSc1ccc(Cn2nnc(C(=O)NCc3ccccc3)c2N)cc1,-0.141
7,CC(C)(C)NC(=O)COC(=O)CCC(=O)c1ccc(F)cc1,12
8,CN1CCN(CC/C=C2\c3ccccc3Sc3ccc(S(=O)(=O)N(C)C)cc32)CC1,-58
9,NC(=O)C1=C[C@@H](c2coc3ccccc3c2=O)C[C@@H](OCc2ccc(CO)cc2)O1,-31
10,COc1ccc(N2CCN(C(=O)C3CCN(S(=O)(=O)c4ccc(C)cc4)CC3)CC2)cc1,-10.2
11,Cc1cccc(C(=O)NC2CCN(CC(=O)Nc3ccccc3Cl)CC2)c1,-49
12,O=C(O)c1ccc(N2C(=O)CC(SC(=NCc3ccc4c(c3)OCO4)Nc3ccccc3)C2=O)cc1 (centres unmarked),13.9
13,Cc1ccc(Oc2ccc(OCC(=O)NC(C)C(=O)O)cc2)cc1 (centres unmarked),-25.1
14,CCCCNC(=O)c1onc(CSc2ccc(F)cc2)c1C(=O)NCCCC,-10.2
15,OCC1(CCCc2ccccc2)CCN(Cc2cnc(N3CCOCC3)s2)CC1,-58.3
16,O=C(NC1CCCc2ccccc21)c1ccc([N+](=O)[O-])cc1 (centres unmarked),-53.4
17,CC1C=CCC2C(=O)N(c3ccc(Cl)cc3O)C(=O)C12 (centres unmarked),-2.47
18,Brc1ccc(OCc2cn3ccccc3n2)cc1,-7.75
19,Nc1ccc2nc3c(=O)n(C4CCCCC4)c(=O)[nH]c3nc2c1,-0.914
20,CCCCNC(=O)c1ccc(N2CCOCC2)c(NS(=O)(=O)c2ccc(OC)cc2)c1,-40.4
21,CC(c1ccc(F)cc1)n1c(-c2ccc3ccccc3n2)n[nH]c1=S (centres unmarked),18.1
22,Cc1ccc(C2N(c3nccs3)C(=O)C3CCCN32)cc1 (centres unmarked),-4.54
23,O=C(CNC(=O)c1ccc(F)cc1)NCc1ccccn1,-1.73

row,Compound,"hERG current change (%, negative = inhibition) at 10uM [%]"
1,CCc1nnc(NC(=O)C(NC(=O)c2ccccc2Cl)C(C)C)s1 (centres unmarked),0.192
2,COc1ccc(OCc2cc(C(=O)N3CCCCCC3)no2)c(Cl)c1,-11.7
3,O=C(CCNS(=O)(=O)c1ccccc1)OCC(=O)c1ccc(Cl)cc1,-30
4,CCOc1ccccc1NC(=O)C1CCCCN1S(=O)(=O)c1ccc(F)cc1 (centres unmarked),-2.26
5,COc1ccc(-c2[nH]n(-c3ccc([N+](=O)[O-])cc3)c(=O)c2C=NCc2ccncc2)cc1,-3.44
6,CC1CCC2(CC1)NC(=O)N(CC(=O)N1CCN(C(=O)c3cccs3)CC1)C2=O (centres unmarked),-9.44
7,COc1ccc(-c2csc(NC(=O)Cc3ccccc3F)n2)cc1OC,2.29
8,Cc1ccc(SCCNS(=O)(=O)c2ccc3c(c2)OCCO3)cc1,2.17
9,CC(=O)OCCNc1cc(Sc2nc3ccccc3[nH]2)c2nonc2c1[N+](=O)[O-],-12.1
10,Cc1csc(N2CCCC2c2nc3cc(C(F)(F)F)ccc3n2CCOCCO)n1 (centres unmarked),-69.1
11,CCCCOC(=O)Cn1c(=O)c2c(nc3n2CCCCN3c2ccc(C)cc2)n(C)c1=O,-52.8
12,O=c1c2ccccc2nc2n1CC/C2=C\N1CCN(c2ccc([N+](=O)[O-])cc2)CC1,-78.1
13,COc1ccc(-c2nc(Cn3c(SCc4cccc(F)c4)nc4ccncc43)c(C)o2)cc1OC,-62.4
14,CC(=O)c1ccc(NC(=S)N2CCN(C(=S)Nc3ccc(C(C)=O)cc3)C(C)C2)cc1 (centres unmarked),20.6
15,CCN(CC)c1ccc(/C=N/Nc2nc(C)cc(=O)[nH]2)cc1,-20.5
16,CCOC(=O)Cn1c(=O)c2c(nc3n2CCCCN3c2ccc(OCC)cc2)n(C)c1=O,-41.4
17,CC(C)OCCCn1c(=O)c2ccccc2n2c(CCC(=O)N3CCN(c4ccccn4)CC3)nnc12,-71.1
18,NNC(=O)CN1C(=O)CN=C(c2ccccc2)c2cc(Br)ccc21,-5.51
19,COc1cccc(NC(=O)N2CCC(N3CCCCC3)CC2)c1,-7.99
20,CC(C)Cc1nnc(NC(=O)c2cc([N+](=O)[O-])ccc2N2CCOCC2)s1,-51.4
21,COc1ccc(CNCCC(c2ccc(OC(C)C)cc2)c2ccccc2OC)cc1OC (centres unmarked),-71.3
22,Cc1cc(Cl)ccc1C(=O)C1CCCN(C2CCSCC2)C1 (centres unmarked),-74.3
23,COc1ccc(C2=Nn3c(nnc3-c3ccco3)SC2)cc1,-63.6

row,Compound,"hERG current change (%, negative = inhibition) at 10uM [%]"
1,Cc1ccc(NC(=O)c2ccccc2N2C(=O)C3C4C=CC(C5CC45)C3C2=O)cc1C (centres unmarked),2.91
2,COc1ccc(C(NC(N)=O)c2ccccc2)cc1 (centres unmarked),10.3
3,O=[N+]([O-])c1ccc(/C=N/NC2=NS(=O)(=O)c3ccccc32)cc1,-7.49
4,COc1ccc(CN(CCC(c2ccccc2)c2ccc(OC(C)C)cc2)C(=O)CCl)cc1OC (centres unmarked),-1.82
5,CNC(=O)c1ccc(-c2cc(C(F)(F)F)nn2C)s1,17.6
6,Cc1cccc(C(=O)Nc2cccc(C(=O)Nc3cc(C)ccn3)c2)c1,7.29
7,CC(=O)c1c(C(C)=O)c(C)n(Cc2ccc3c(c2)OCO3)c1C,-9.41
8,CC(=O)c1cc(CN2CCN(CC=C(C)C)C(CCO)C2)cs1 (centres unmarked),16.3
9,Cc1ccc(N(CC(O)COCc2ccco2)S(=O)(=O)c2ccc(C)cc2)cc1 (centres unmarked),-11.1
10,CC1=NN(/C(=N\c2nnc(C)s2)Nc2ccccc2)[C@H](c2ccc(C)cc2)S1,-13.5
11,NCCNc1ccc([N+](=O)[O-])c2cccnc12,1.29
12,Cc1ccc(C(=O)NCCCn2ccnc2)cn1,4.36
13,O=C(Nc1c(C(=O)N2CCN(c3ccccn3)CC2)oc2ccccc12)c1ccc([N+](=O)[O-])cc1,-51
14,Cc1ccc(S(=O)(=O)N2CCC(C(=O)N3CCN(c4ccccn4)CC3)CC2)cc1,-19.4
15,CC(C(=O)NCc1ccccc1)N1CCN(c2ccc(F)cc2)CC1 (centres unmarked),-18.9
16,O=C1Nc2ccccc2N(O)N1c1ccc(S(=O)(=O)N2CCCCCC2)cc1,1.75
17,CCOC(=O)c1[nH]c2ccc(C)cc2c1N=C(C)N(C)C,-9.99
18,Cc1ccc(S(=O)(=O)N2CCN(CC(=O)N/N=C\c3ccc(Cl)c([N+](=O)[O-])c3)CC2)cc1,-30.8
19,CCC(C)n1c(=N)c(C#N)cc2c(=O)n3cccc(C)c3nc21 (centres unmarked),-66.9
20,CN(C(=O)CSc1nnc(-c2ccco2)o1)C1CCCCC1,-7.54
21,CCOC(=O)N1CCN(C(=O)c2cccn3c(=O)c4cc(Cl)ccc4nc23)CC1,-65.7
22,CCN(CC)CCN=Cc1c(O)n(Cc2ccccc2)c(=O)[nH]c1=O [14739636],-31.3
23,COc1cccc(/C=N/NC(=O)CC2C(=O)NN=C2C)c1OC (centres unmarked),2.5

row,Compound,"hERG current change (%, negative = inhibition) at 10uM [%]"
1,COc1cccc(C(=O)NC2CC3CCCC(C2)N3CC(=O)Nc2ccccc2)c1.Cl (centres unmarked),-54.4
2,Cn1nc(C(F)(F)F)c(-c2ccc(F)cc2)c1NC(=O)c1ccco1,-32.8
3,COc1ccc(C2C(C#N)=C(C)NC3=C2C(=O)CC(C)(C)C3)c(OC)c1 (centres unmarked),-6.3
4,O=C(NCCN1CCOCC1)C1CCN(c2ncnc3c2sc2cccc(F)c23)CC1,-25.6
5,O=S(=O)(CCc1nc2ccccc2o1)c1ccc(Cl)c(Cl)c1,13.4
6,CNC(=O)c1c(C)nn(-c2ccc(F)c(Cl)c2)c1-c1cc(C)on1,4.71
7,Br.CCn1c(=N)n(CC(=O)c2ccc(OC)cc2)c2ccccc21,-18.6
8,CCCCOC(=O)C[N+](C)(C)CCOC1CC2CCC1(C)C2(C)C.[Br-] (centres unmarked),-52.7
9,Cc1cc(C)c2nc(N3CCC(C(=O)NCc4cccnc4)CC3)sc2c1,-79
10,Cc1cccc(NC(=O)c2cc([N+](=O)[O-])ccc2N2CCCCC2)n1,-35.1
11,CC1CCc2sc(C(=O)N3CCC(C(N)=O)CC3)cc2C1 (centres unmarked),5.36
12,O=C1CN(C(=O)COc2ccc([N+](=O)[O-])cc2Cl)c2ccccc2N1,-61.2
13,Cc1ccc(C2(c3ccccc3)NC(=O)N(CC(=O)NCc3ccccc3)C2=O)cc1C (centres unmarked),-23
14,O=C(COC(=O)C1CCN(C(=O)c2ccc(Cl)cc2)CC1)c1ccco1,-26.2
15,CCS(=O)(=O)NCC(c1cccnc1)N1CCN(c2ccccc2)CC1 (centres unmarked),-28.1
16,C=CCn1c2ccccc2c2nnc(SCCN3CCCCC3)nc21,-46.4
17,Cc1ccc(Cl)c(OCC(=O)Nc2cc(S(=O)(=O)N3CCOCC3)ccc2N2CCCC2)c1,-15.4
18,CCC1CCCCN1S(=O)(=O)c1ccccc1 (centres unmarked),-13
19,COc1ccccc1CCNC(=O)C(C)n1nc(C)c2c(C)n(-c3ccccc3)nc2c1=O (centres unmarked),-12.3
20,Cc1nnc(SCc2cc(=O)[nH]c(/N=C(\N)Nc3ccccc3Sc3ccccc3)n2)s1,-11.1
